Most compounds without a hit are left out; they make up all but 1.8% or so of the library.
NadD block – inhibitors of S. aureus NadD, primary screen, biochemical, colorimetric, uHTS; 360,000 tested, 0.78% active; inhibition, % at 20 µM; AID 602399, 2012; purified NadD enzyme, colorimetric absorbance read-out; in the data active = inhibition above about 26%
PHOSPHO1 inh – PubChem AID 1565; Phosphoethanolamine/phosphocholine phosphatase (Homo sapiens), Q8TCT1; recombinant PHOSPHO1, absorbance phosphatase assay; inhibition, % at 13.3 µM; 290,000 tested, 1.1% active; in the data active = inhibition above about 60%
Target sequence (Q8TCT1 whole entry, looked up): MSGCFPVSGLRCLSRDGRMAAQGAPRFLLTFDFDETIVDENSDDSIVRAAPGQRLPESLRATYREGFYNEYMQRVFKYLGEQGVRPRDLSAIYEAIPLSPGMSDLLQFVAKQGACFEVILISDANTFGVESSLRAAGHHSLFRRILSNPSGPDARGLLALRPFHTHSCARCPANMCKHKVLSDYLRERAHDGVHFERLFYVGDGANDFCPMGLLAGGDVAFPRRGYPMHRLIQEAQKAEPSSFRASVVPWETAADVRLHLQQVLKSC
UBC9 SUMO inh – inhibitors of in vitro SUMOylation cascade, primary screen, biochemical, HTRF, uHTS | inhibition, % at 35 µM | HTRF SUMOylation assay, SAE1/SAE2 + UBC9 | 290,000 tested, 0.36% active | SUMO-conjugating enzyme UBC9 (Homo sapiens), P63279; in the data active = inhibition above about 50%, passing the limit was not always enough
Target sequence (P63279 whole entry, looked up): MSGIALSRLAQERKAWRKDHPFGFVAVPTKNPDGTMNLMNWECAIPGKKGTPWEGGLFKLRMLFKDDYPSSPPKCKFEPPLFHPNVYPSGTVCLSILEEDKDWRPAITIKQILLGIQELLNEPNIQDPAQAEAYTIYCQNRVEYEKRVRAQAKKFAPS
pCIP destab – p/CIP-EGFP fusion destabilizers, primary screen, fluorescence, F442A cells | Q05BA5 | 16 h | decrease of EGFP signal, % at 10 µM | 290,000 tested, 0.01% active;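 active = EGFP signal decrease of at least 30% at 10 µM or well 3 SD below plate mean, unless failing retest; inactive = the rest, including hits failing retest or dose response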
NadD inh conf – inhibitors of S. aureus NadD, confirmation, biochemical, colorimetric, single concentration | inhibition, % at 20 µM | AID 624309, 2012 | purified S. aureus NadD, colorimetric enzyme assay | 2,000 tested, 13% active | shares compounds with NadD block; in the data active = inhibition mostly above about 42%, no sharp cut-off; inactive = mostly below about 42%
* = called active by the depositor; . = no result given.

SMILES | NadD block | PHOSPHO1 inh | UBC9 SUMO inh | pCIP destab | NadD inh conf
O=C1C2C3C=CC(C3)C2C(=O)N1c1cccc2cccnc12 (centres undefined) | 4 | -28 | 2 | 2 | .
Cc1ccc(Cl)cc1N1CCN(S(=O)(=O)c2ccc3[nH]c(=O)c(=O)[nH]c3c2)CC1 | 37* | -7 | 15 | 3 | 49*
COC(=O)[C@]1(Sc2ccc(C)cc2)CC(=O)N[C@@H]1c1ccccc1 | 0 | . | . | . | .
Cc1cccn2c(=O)c(/C=C(\C#N)S(=O)(=O)c3ccccc3)c(N3CCN(c4ccccc4)CC3)nc12 | 43* | 29 | 12 | 5 | 1
CCOc1ccccc1NC(=O)CSC1=C(C#N)C(c2ccco2)C(C(=O)Nc2nc3ccccc3s2)=C(C)N1 (centres undefined) | 42* | -6 | -21 | -7 | 29
Cn1cc(C(=O)c2ccc(Cl)cc2Cl)cc1C(=O)N/N=C(\N)COc1ccc(Cl)cc1Cl | 41* | 7 | -31 | 6 | 29
COc1ccccc1-c1cccc(-c2nc(C(=O)Nc3nccs3)cc3c2[C@H](CCO)N(C(C)=O)C3)c1 | -9 | . | . | . | .
CCOC(=O)CN1C(=O)S/C(=C/c2ccc(OC)c([N+](=O)[O-])c2)C1=O | -6 | -12 | -6 | 0 | .
COc1ccccc1NS(=O)(=O)c1cc(NC(=O)Nc2ccc(Cl)cc2Cl)ccc1N1CCCCC1 | 43* | -15 | 1 | -5 | 17
N#CCN(C(=O)CSc1nnc(C2CC2)n1C1CC1)c1ccccc1 | -3 | . | . | . | .
Cc1ccc(/C=N/c2sc3c(c2C(N)=O)CCCC3)o1 | 1 | -152 | 12 | -6 | .
C[C@@H]1CN([C@@H](C)CO)C(=O)c2cc(Br)cnc2O[C@@H]1CN(C)Cc1cncnc1 | -6 | . | . | . | .
O=[N+]([O-])c1cccc(CON=Cc2cc(Cl)ccc2O)c1 | 2 | . | . | . | .
Cn1c(=NC(=O)c2ccc(S(=O)(=O)N3CCCc4ccccc43)cc2)sc2cc(S(C)(=O)=O)ccc21 | 14 | 11 | 2 | -19 | .
COc1ccc(NC(=O)Nc2ccc3nc([C@@H]4O[C@H](CO)[C@@H](O)[C@H](O)[C@H]4O)[nH]c3c2)cc1OC1CCCC1 | 5 | . | . | . | .
Cc1ccc(Cn2c(C(C)Nc3nc(-c4ccc(C)cc4)cs3)nc3cc(Cl)c(Cl)cc32)cc1 (centres undefined) | 35* | -7 | 16 | -14 | 25
O=C(Nc1ccc(Cl)c(S(=O)(=O)N2CCOCC2)c1)c1cc(-c2ccccn2)nc2ccccc12 | 4 | 11 | 5 | -5 | .
CCOC1=C2CN(S(=O)(=O)c3ccccc3)[C@H](c3ccccc3)C[C@H]2n2c(=O)n(-c3ccccc3)c(=O)n2C1 | 12 | . | . | . | .
O=S(=O)(c1ccccc1)N(CC(F)(F)F)c1ccc(C(O)(C(F)(F)F)C(F)(F)F)cc1 | -10 | . | . | . | .
CCCn1c(C2CCCN2c2nc(-c3cccc(Br)c3)cs2)nc2cc(Cl)c(Cl)cc21 (centres undefined) | 36* | -7 | 7 | -6 | 30
COC(=O)C1CCN(C(=O)c2cc(-c3ccco3)nc3ccccc23)CC1 | 32* | . | . | . | 56*
C[C@@H]1CN([C@@H](C)CO)C(=O)c2cc(Br)cnc2O[C@H]1CN(C)C(=O)Cc1ccccn1 | -4 | . | . | . | .
O=C(O)c1cc(C(=O)O)cc(-c2ccc(/C=c3/sc4nc5ccccc5n4c3=O)o2)c1 | . | -143 | 15 | 10 | .
Nc1c(S(=O)(=O)c2ccccc2)c2nc3ccccc3nc2n1/N=C/c1cccc(O)c1 | 47* | 10 | -31 | -8 | 18
COc1ccccc1CNC(=O)C1CCN(Cc2nc(-c3cccc(Cl)c3)oc2C)CC1 | 3 | 4 | 21 | -14 | .
SMILES | NadD block | PHOSPHO1 inh | UBC9 SUMO inh | pCIP destab | NadD inh conf
Cc1cc(=O)n2nc(N3CCCC(C(=O)NCc4ccccc4C)C3)sc2n1 (centres undefined) | 2 | 28 | 21 | -16 | .
CCC(=O)N1C(=O)CCN(C(C)=O)c2ccccc21 | 36* | 11 | 0 | -19 | 9
COc1ccc(-c2nnc(NC(=O)c3ccc(S(=O)(=O)N4CCc5ccccc5C4)cc3)o2)cc1 | 84* | 8 | -25 | -3 | 14
Cc1cc2cc(CNC(=S)NCc3ccccc3)ccc2n1C | 52* | 11 | 17 | -26 | -10
O=C(COC(=O)c1cc(-c2ccco2)nc2ccccc12)NCc1ccc2c(c1)OCO2 | 43* | 2 | 43 | -3 | -4
Cc1cc(C)cc(CC(=O)N2CCC2(C)C(=O)NS(=O)(=O)Cc2ccccc2)c1 (centres undefined) | 3 | . | . | . | .
O=C(NCCN1CCC(n2c(=O)[nH]c3ccccc32)CC1)c1ccc(F)cc1F | -6 | . | . | . | .
NC(=O)c1c(NC(=O)Cn2nc(C(=O)O)c3ccccc3c2=O)sc2c1CCC2 | 1 | 10 | 16 | -8 | .
CCOc1ccc(N=Nc2c(=O)[nH]n3c(=O)cc(C)[nH]c23)cc1 | 10 | 4 | 2 | -4 | .
Cc1ccccc1NC(=S)NC(=O)c1cc(-c2ccccc2)nc2ccccc12 | 38* | 8 | -10 | -2 | 28
Nc1c(C(=O)Nc2ccc(S(=O)(=O)N3CCCC3)cc2)sc2nc3cc4c(cc3cc12)CCC4 | 32* | -2 | 20 | 5 | 0
CCOC(=O)c1cc(-c2ccco2)nc2c1c(C)nn2-c1ccccc1 | 33* | -4 | 30 | 5 | 8
CC(C)CCNC(=O)c1cc(-c2ccco2)nc2ccccc12 | -4 | 8 | 36 | -6 | .
Cc1ccc(C2CC(=O)N3CN(c4ccc(Br)cc4)CSC3=C2C#N)o1 (centres undefined) | 43* | 93* | 13 | -18 | -4
CC(C)(C)OC(=O)N(Cc1ccccc1)Cc1ccccc1OCc1ccc(NC(=O)C2CCC2)cc1 | -5 | . | . | . | .
C/C(CC1CC(COCC(C)C)OC1=O)=N\Nc1nc(-c2ccccc2)cs1 (centres undefined) | 28* | 10 | 5 | 9 | 13
O=c1[nH]c2ccccc2nc1C(Nc1ccccc1)c1ccccc1 (centres undefined) | 0 | 25 | 11 | -4 | .
CS(=O)(=O)c1ccc(C(=O)Nc2nc(-c3ccco3)c(-c3ccco3)s2)cc1 | 29* | . | . | . | 7
C#CCNC(=O)C[C@@H]1C[C@@]2(C(=O)OC)CCCCC=C2N(Cc2cccc3ccccc23)C1=O | 5 | . | . | . | .
COc1cccc(C(=O)Nc2nnc(S(=O)(=O)N(C)Cc3ccc(F)cc3)s2)c1 | 30* | 7 | 1 | 6 | 16
Cc1ccc(Nc2nnc(C3C(=O)N(C)C4(C)CC3c3cc(Br)ccc3O4)s2)cc1 (centres undefined) | 28* | -4 | 2 | -20 | 4
CC(=O)Nc1ccc(S(=O)(=O)Nc2ccc(S(=O)(=O)N3CCCC3)cc2)cc1 | -3 | -1 | -2 | 7 | .

Screens from PubChem.
